Measured values from the supplement of paper PMC9262897, “Low-cost anti-mycobacterial drug discovery using engineered E. coli” (Nature Communications, 2022).
Structures can show the parent of a compound that is named as a salt. ± gives the standard deviation of the averaged measurements.

These molecules were tested on E. coli TESEC Mtb Alr (assay: growth (OD600 after 10 h); higher = more growth (less inhibition)). Settings: arabinose 10000000 nM; compound 0.1 mM; raw OD600 reference: median of DMSO wells 0.146, cell-free background 0.041.
Description: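 TESEC Mtb Alr E. coli, or the Alr+ wild-type control, in 384-well plates with Prestwick library compounds at 0.1 mM and 1% DMSO, across arabinose induction levels of 1E3 to 1E7 nM. Growth is read as OD600 after 10 h at 37 °C in triplicate biological replicates.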
For `N=c1nc(N2CCCCC2)cc(N)n1O` [Minoxidil], the growth was 0.148 ± 0.0099. `CC(=O)NC[C@H]1CN(c2ccc(N3CCOCC3)c(F)c2)C(=O)O1` [Linezolid] gave a growth of 0.0474 ± 0.0016. For `CC(O)(P(=O)(O)O)P(=O)(O)O` [Etidronic acid, disodium salt], the growth was 0.159 ± 0.003. `COc1ccc2cc([C@@H](C)C(=O)O)ccc2c1` [(R) -Naproxen sodium salt] showed a growth of 0.141 ± 0.0034. `NC1CCN(c2nc3c(cc2F)c(=O)c(C(=O)O)cn3-c2ccc(F)cc2F)C1` (stereo not given) [Tosufloxacin hydrochloride] gave a growth of 0.0575 ± 0.0043. `O=C(NCCNCC(O)COc1ccc(O)cc1)N1CCOCC1` (stereo not given) [Xamoterol hemifumarate] was tested, and the growth was 0.138 ± 0.0031. With `Cc1cc2cc3c(C)cc(=O)oc3c(C)c2o1` [Trioxsalen] the growth was 0.1653 ± 0.0007. With `CCCCC(=O)O[C@H]1CC[C@H]2[C@@H]3CCc4cc(O)ccc4[C@H]3CC[C@]12C` [Estradiol Valerate] the growth was 0.13 ± 0.0034. `CCCc1ncc(C[n+]2ccccc2C)c(N)n1` [Amprolium hydrochloride] was tested, and the growth was 0.142 ± 0.0046. In the case of `COC1=C(OC)C(=O)C(CCCCCCCCCCO)=C(C)C1=O` [Idebenone], the growth is reported as 0.0482 ± 0.0015. With `CC(N/C(=N\C#N)Nc1ccncc1)C(C)(C)C` (stereo not given) [Pinacidil] the growth was 0.138 ± 0.0067. Molecule `C[C@H]1C[C@H]2[C@@H]3CCC4=CC(=O)C=C[C@]4(C)[C@@]3(F)[C@@H](O)C[C@]2(C)[C@@]1(O)C(=O)CO` [Betamethasone] has a growth of 0.131 ± 0.0027. `Fc1ccc(C(c2ccc(F)cc2)N2CCN(C/C=C/c3ccccc3)CC2)cc1` [Flunarizine dihydrochloride] gave a growth of 0.0509 ± 0.0027. In the case of `CCC(NC(C)C)C(O)c1ccc(O)c(O)c1` (stereo not given) [Isoetharine mesylate salt], the growth is reported as 0.155 ± 0.0024. `C[C@H]1O[C@@H](O[C@H]2[C@@H](O)C[C@H](O[C@H]3[C@@H](O)C[C@H](O[C@H]4CC[C@@]5(C)[C@H](CC[C@@H]6[C@@H]5C[C@@H](O)[C@]5(C)[C@@H](C7=CC(=O)OC7)CC[C@]65O)C4)O[C@@H]3C)O[C@@H]2C)C[C@H](O)[C@@H]1O` [Digoxin] showed a growth of 0.136 ± 0.0037. With `CC(C)(O/N=C(\C(=O)N[C@@H]1C(=O)N2C(C(=O)[O-])=C(C[n+]3ccccc3)CS[C@H]12)c1csc(N)n1)C(=O)O` [Ceftazidime pentahydrate] the growth was 0.0674 ± 0.0023. `Cc1cccc(C)c1NC(=O)C(C)N` (stereo not given) [Tocainide hydrochloride] was tested, and the growth was 0.145 ± 0.0027. With `CCCCNc1cc(C(=O)O)cc(S(N)(=O)=O)c1Oc1ccccc1` [Bumetanide] the growth was 0.138 ± 0.0095. Work on `CCCSc1ccc2[nH]c(NC(=O)OC)nc2c1` [Albendazole] yielded a growth of 0.137 ± 0.0025. In the case of `O=c1[nH]cc(F)c(=O)[nH]1` [5-fluorouracil], the growth is reported as 0.08963 ± 0.00055. For `CCN(CC)CCOC(=O)C(c1ccccc1)c1ccccc1` [Adiphenine hydrochloride], the growth was 0.142 ± 0.0034. `CCCCc1cc2ccccc2c(OCCN(C)C)n1` [Dimethisoquin hydrochloride] was tested, and the growth was 0.1567 ± 0.0013. Molecule `Nc1ccc(S(=O)(=O)Nc2nccs2)cc1` [Sulfathiazole] has a growth of 0.142 ± 0.006. For `Nc1c2c(nc3ccccc13)CCCC2` [Tacrine hydrochloride], the growth was 0.168 ± 0.007. Work on `O=C(O)c1cc(/N=N/c2ccc(S(=O)(=O)Nc3ccccn3)cc2)ccc1O` [Sulfasalazine] yielded a growth of 0.131 ± 0.0032. Molecule `Oc1c(Cl)cc(Cl)c(Cl)c1Cc1c(O)c(Cl)cc(Cl)c1Cl` [Hexachlorophene] has a growth of 0.0464 ± 0.0029. For `CC(C)(C)NC(=O)[C@@H]1C[C@@H]2CCCC[C@@H]2CN1C[C@@H](O)[C@H](Cc1ccccc1)NC(=O)[C@H](CC(N)=O)NC(=O)c1ccc2ccccc2n1` [Saquinavir mesylate], the growth was 0.0524 ± 0.0032. In the case of `CN1CCN(C2=Nc3cc(Cl)ccc3Nc3ccccc32)CC1` [Clozapine], the growth is reported as 0.154 ± 0.0034. In the case of `COc1ccc(C2CNC(=O)C2)cc1OC1CCCC1` (stereo not given) [Rolipram], the growth is reported as 0.14 ± 0.0022. `C[C@H](Cc1cc2c(c(C(N)=O)c1)N(CCCO)CC2)NCCOc1ccccc1OCC(F)(F)F` [Silodosin] gave a growth of 0.14 ± 0.0083. With `COCCCOc1ccnc(C[S+]([O-])c2nc3ccccc3[nH]2)c1C` (stereo not given) [Rabeprazole Sodium salt] the growth was 0.1339 ± 0.0007. Work on `O=C(O)c1cccnc1Nc1cccc(C(F)(F)F)c1` [Niflumic acid] yielded a growth of 0.099 ± 0.0016. `C[C@]12CC[C@@H]3c4ccc(O)cc4C[C@@H](CCCCCCCCC[S+]([O-])CCCC(F)(F)C(F)(F)F)[C@H]3[C@@H]1CC[C@@H]2O` (stereo not given in full) [Fulvestrant] gave a growth of 0.137 ± 0.005. Work on `CC(C)(C)NCC(O)COc1cccc2c1CC(O)C(O)C2` (stereo not given) [Nadolol] yielded a growth of 0.137 ± 0.0026. `CCc1cccc(CC)c1NC(=O)CN(CC(=O)O)CC(=O)O` [Etifenin] showed a growth of 0.146 ± 0.0052. With `CCC(=O)[C@@]1(C)[C@H](C)C[C@H]2[C@@H]3CCC4=CC(=O)C=C[C@]4(C)[C@H]3[C@@H](O)C[C@@]21C` [Rimexolone] the growth was 0.132 ± 0.0029. With `Cc1cn([C@H]2C[C@H](N=[N+]=[N-])[C@@H](CO)O2)c(=O)[nH]c1=O` [Zidovudine, AZT] the growth was 0.103 ± 0.0045. `O=C(CCCCCCC(=O)Nc1ccccc1)NO` [Vorinostat] showed a growth of 0.124 ± 0.011. Work on `CN/C(=N\CCSCc1nc[nH]c1C)NC#N` [Cimetidine] yielded a growth of 0.142 ± 0.0033. `O=C(N[C@H](CO)[C@H](O)c1ccc([N+](=O)[O-])cc1)C(Cl)Cl` [Chloramphenicol] showed a growth of 0.0407 ± 0.00064.
